In all, about 5,500 compounds went through this assay and about 2,000 (36%) were called active. Roughly 18% stayed inconclusive and do not appear here. Rule as the data show it: active = normalized growth mostly below about 0.91 (no sharp cut-off); inconclusive = no clear call, values can overlap the other calls; inactive = mostly above about 0.92. Some of the results follow.
Assay: chemical genetic growth profiling, strain panel (AID 1159580);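 also: tested at 20 µM; growth read once vehicle control cultures reached saturation at 30 °C; 1 = growth at the plate median or of vehicle wells; lower values mean less growth of the strain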
Details: S. cerevisiae deletion strains, growth OD

Measured: normalized growth

CC(N)[C@H](O)c1ccc(O)c(O)c1 (some centres undefined)
inactive: locus YAL013W, strain DEP1, active compounds read low 0.998 | locus YAL040C, strain CLN3, active compounds read low 1.05 | locus YCL061C, strain MRC1 (second series), active compounds read low 0.993 | locus YDR150W, strain NUM1, active compounds read low 0.995 | locus YDR363W, strain ESC2, active compounds read low 0.989 | locus YER002W, strain NOP16, active compounds read low 1 | locus YJR075W, strain HOC1, active compounds read low 0.983 | locus YNL153C, strain GIM3, active compounds read low 0.986 | locus YNL175C, strain NOP13, active compounds read low 1.01 | locus YNL197C, strain WHI3, active compounds read low 1.01 | locus YNL224C, strain SQS1, active compounds read low 0.992 | locus YNL322C, strain KRE1, active compounds read low 1.01 | locus YOR083W, strain WHI5 (second series), active compounds read low 0.988 | locus YPL055C, strain LGE1, active compounds read low 1
